Active and inactive are the calls of the source.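 Rule for the calls: active = calcium response above 60% of the acetylcholine maximum at human M5, as a positive modulator; inactive = the rest.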
target: Muscarinic acetylcholine receptor M5 (Homo sapiens) (UniProt P08912); assay: M5 muscarinic receptor positive allosteric modulators, cell-based, single concentration, CHO-K1 hM5, calcium flux (AID 743100); conditions: CHO-K1 hM5, Fluo-4 calcium flux, ACh EC20, hits give high values; at 10 µM unless noted
Sequence (P08912 whole entry, looked up): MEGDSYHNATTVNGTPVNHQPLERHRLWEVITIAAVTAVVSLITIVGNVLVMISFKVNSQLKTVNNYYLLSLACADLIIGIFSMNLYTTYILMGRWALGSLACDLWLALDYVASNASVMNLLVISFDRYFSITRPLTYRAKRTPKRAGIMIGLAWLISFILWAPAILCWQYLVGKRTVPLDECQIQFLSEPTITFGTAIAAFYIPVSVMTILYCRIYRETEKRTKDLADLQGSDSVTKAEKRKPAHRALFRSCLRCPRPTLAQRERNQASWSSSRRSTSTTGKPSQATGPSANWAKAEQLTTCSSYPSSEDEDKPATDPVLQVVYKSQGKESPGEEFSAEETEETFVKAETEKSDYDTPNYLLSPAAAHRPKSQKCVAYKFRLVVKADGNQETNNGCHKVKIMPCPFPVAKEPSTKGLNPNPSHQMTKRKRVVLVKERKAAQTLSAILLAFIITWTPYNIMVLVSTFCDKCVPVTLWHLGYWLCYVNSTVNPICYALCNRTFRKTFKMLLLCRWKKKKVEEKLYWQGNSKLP

% ACh max response, active:
CCN(Cc1ccccc1C(F)(F)F)C(=O)C1CCN(S(=O)(=O)c2ccc3occc3c2)CC1 84.8%
CCN(Cc1ccccc1F)C(=O)C1CCN(S(=O)(=O)c2ccc3cn[nH]c3c2)CC1 69.8%
CCN(Cc1ccccc1C(F)(F)F)C(=O)C1(F)CCN(S(=O)(=O)c2ccc3[nH]ncc3c2)CC1 75.9%
CCN(Cc1ccccc1)C(=O)C1CCN(S(=O)(=O)c2ccc3ncccc3c2)CC1 63.4% [at 30 µM]
CCN(Cc1ccccc1)C(=O)C1CCN(S(=O)(=O)c2ccc3c(c2)OCCO3)CC1 72.2% [at 30 µM]
CCN(Cc1ccccc1)C(=O)C1CCN(S(=O)(=O)c2ccc3c(c2)OCO3)CC1 62.9%
CCN(Cc1ccccc1C)C(=O)C1CCN(S(=O)(=O)c2ccc3cn[nH]c3c2)CC1 85.1%
CCN(Cc1ccccc1)C(=O)C1CCN(S(=O)(=O)c2ccc3cn[nH]c3c2)CC1 83.1% [at 30 µM]
CCN(Cc1cccc(C)c1)C(=O)C1CCN(S(=O)(=O)c2ccc3cn[nH]c3c2)CC1 85.8%

% ACh max response, inactive:
CCN(Cc1ccc(OC)cc1)C(=O)C1CCN(S(=O)(=O)c2ccc3cn[nH]c3c2)CC1 32%
CCN(Cc1ccccc1)C(=O)C1CCN(S(=O)(=O)c2c(C)noc2C)CC1 25.9% [at 30 µM]
CCN([C@H](C)c1ccccc1)S(=O)(=O)C1CCN(S(=O)(=O)c2ccc3[nH]ncc3c2)CC1 18.7%
CCN(Cc1ccccc1)C(=O)C1CCN(S(=O)(=O)c2ccc(OC)c(OC)c2)CC1 56% [at 30 µM]
O=C1N(Cc2ccccc2C(F)(F)F)CCCC12CCN(S(=O)(=O)c1ccc3[nH]ncc3c1)CC2 22.6%
CCN(Cc1ccccc1)C(=O)C1CCN(S(=O)(=O)c2cccnc2Cl)CC1 30% [at 30 µM]
CCN(Cc1ccccc1C(F)(F)F)C(=O)C1(F)CCN(S(=O)(=O)c2ccc(-n3cccn3)cc2)CC1 51.8%
CCN(CC1CCN(S(=O)(=O)c2cccc(OC)c2)CC1)C(=O)c1ccccc1 15.2%
CCN(Cc1ccccc1)C(=O)C1CCN(S(=O)(=O)c2cccc3c2OCCO3)CC1 48% [at 30 µM]
CCN(Cc1ccccc1)C(=O)C1CCN(C(=O)c2ccc(OC)cc2)CC1 25.5% [at 30 µM]
CCN(Cc1ccccc1)C(=O)C1CCN(S(=O)(=O)c2ccc(Cl)nc2)CC1 50.1% [at 30 µM]
CCN(Cc1ccccc1)C(=O)C1CCN(S(=O)(=O)c2ccccc2OC)CC1 28.1% [at 30 µM]
CCN(CC1CCN(S(=O)(=O)c2ccc3c(c2)OCCO3)CC1)C(=O)c1ccccc1 11.3%
CN(C)C(=O)C1(Cc2ccccc2)CCN(S(=O)(=O)c2ccc3occc3c2)CC1 8.49%
CCN(Cc1ccccc1)C(=O)C1CCN(S(=O)(=O)CC(C)(C)C)CC1 17% [at 30 µM]
COc1ccc(S(=O)(=O)N2CCC(C(=O)N3CCCC3c3ccccc3)CC2)cc1 (stereo not drawn) 25.6% [at 30 µM]
CCN(Cc1ccccc1)C(=O)C1CCN(S(=O)(=O)Cc2ccc(Br)cc2)CC1 26.2% [at 30 µM]
CC1c2ccccc2CCN1C(=O)C1CCN(S(=O)(=O)c2ccc3[nH]ncc3c2)CC1 (stereo not drawn) 40.4%
CCN(Cc1ccc(Oc2ccccc2)cc1)C(=O)C1CCN(S(=O)(=O)c2ccc3cn[nH]c3c2)CC1 39.1%
CCN(Cc1ccccn1)C(=O)C1CCN(S(=O)(=O)c2ccc3cn[nH]c3c2)CC1 35.1%
CCN(Cc1ccccc1)C(=O)C1CCN(S(=O)(=O)c2cnc[nH]2)CC1 33.7% [at 30 µM]
CCN(Cc1ccccc1)C(=O)C1CCN(S(=O)(=O)c2cc(C)ccc2C)CC1 24.5% [at 30 µM]
O=C(C1CCN(S(=O)(=O)c2ccc3[nH]ncc3c2)CC1)N1Cc2ccccc2C1 32.5%
CCN(Cc1ccccc1)C(=O)C1CCN(S(=O)(=O)c2ccccc2C#N)CC1 24% [at 30 µM]

Reference: PubChem BioAssay AID743100 (Vanderbilt Specialized Chemistry Center, 2013)
